Laboratory results taken from PubChem BioAssay (NCI).
Compounds without any hit were thinned out: in the full panel of roughly 79,000, 15% have a hit. A number with no mark means an inactive call. Calls of active or inactive are those of the source. Rule as the data show it: active = growth inhibition above about 70%; inactive = the rest.

Assays:
[1] = NCI Yeast Anticancer Drug Screen. Data for the rad50 strain (AID 155);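 also: 0% = growth of vehicle-only cultures of the same strain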; details: S. cerevisiae rad50 strain growth inhibition, hits give high values
Procedure, shortened: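 Cells are treated with compound, grown, and their growth is then scored against vehicle-only cultures of the same repair-deficient yeast strain.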

[2] = NCI Yeast Anticancer Drug Screen. Data for the mec2-1 strain (AID 157); details: S. cerevisiae mec2-1 strain, hits give high values
Procedure, shortened: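 Readout is yeast growth inhibition, normalised to vehicle-treated controls, in the mec2-1 strain exposed to compound.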

[3] = NCI Yeast Anticancer Drug Screen. Data for the sgs1 mgt1 strain (AID 161);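 also: 0% = growth of cultures given vehicle only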; details: S. cerevisiae sgs1 mgt1 strain, hits give high values
Procedure, shortened: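 Growth of a repair-deficient yeast mutant was monitored after compound treatment and expressed as inhibition relative to vehicle-treated cultures.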

[4] = NCI Yeast Anticancer Drug Screen. Data for the cln2 rad14 strain (AID 165);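 also: 0% = growth equal to vehicle treated cultures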; details: S. cerevisiae cln2 rad14 strain, hits give high values
Procedure, shortened: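 Relative to vehicle controls, growth inhibition of compound-treated cln2 rad14 yeast was recorded.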

[5] = NCI Yeast Anticancer Drug Screen. Data for the bub3 strain (AID 167); details: S. cerevisiae bub3 mutant strain, hits give high values
Procedure, shortened: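 Part of a panel of yeast mutants defective in DNA damage repair or cell cycle regulation. Each strain is grown with compound, and inhibition is calculated relative to solvent-treated cultures.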

[6] = NCI Yeast Anticancer Drug Screen. Data for the mlh1 rad18 strain (AID 175); details: S. cerevisiae mlh1 rad18 strain growth inhibition, hits give high values
Procedure, shortened: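 Test agents were incubated with a yeast strain of defined genotype (DNA damage repair defect). Inhibition of growth was derived by comparison with vehicle-exposed cultures.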

[7] = at 5.0 µM (retest, dose inferred, filed as 0.5)
[8] = at 50.0 µM (retest, dose inferred, filed as 5.0)

| SMILES | growth inhibition [1, 7] | growth inhibition [1, 8] | growth inhibition ([1]; at 50.0 µM) | growth inhibition [2, 7] | growth inhibition [2, 8] | growth inhibition ([2]; at 50.0 µM) | growth inhibition [3, 7] | growth inhibition [3, 8] | growth inhibition ([3]; at 50.0 µM) | growth inhibition [4, 7] | growth inhibition [4, 8] | growth inhibition ([4]; at 50.0 µM) | growth inhibition [5, 7] | growth inhibition [5, 8] | growth inhibition ([5]; at 50.0 µM) | growth inhibition [6, 7] | growth inhibition [6, 8] | growth inhibition ([6]; at 50.0 µM) |
| --- | --- | --- | --- | --- | --- | --- | --- | --- | --- | --- | --- | --- | --- | --- | --- | --- | --- | --- |
| COc1cc2c(cc1OC)-c1nc(Nc3ccccc3)sc1CC2 | -6% | 92% (active) | 43.4% | -1% | 94% (active) | 86.7% (active) | -3% | 88% (active) | 82% (active) | 5% | 88% (active) | 29.1% | 1% | 92% (active) | 78.5% (active) | -4% | 95% (active) | 93% (active) |
| CCCCCCCCCCCCCCCc1nc(SCC(=O)O)n[nH]1 | 2% | 58% | 54.8% | 0% | 52% | 55.9% | 18% | 54% | 74.2% (active) | 3% | 40% | 80.5% (active) | -1% | 67% | 37.1% | 9% | 71% (active) | 89.5% (active) |
| CC(C)(C)C1CCC(SCCO)CC1 (stereo not given) | -22% | 98% (active) | 97.5% (active) | -2% | 95% (active) | 91.9% (active) | -3% | 98% (active) | 97.7% (active) | -9% | 97% (active) | 90% (active) | -8% | 98% (active) | 95% (active) | 14% | 99% (active) | 95.4% (active) |
| N=C(N)SCc1nc(-c2ccc(Cl)cc2)no1 | 18% | 77% (active) | 94.3% (active) | 8% | 57% | 87.5% (active) | 0% | 78% (active) | 90.1% (active) | 0% | 61% | 70% (active) | -4% | 72% (active) | 94% (active) | -10% | 64% | 84.9% (active) |
| CC(=O)OC(C)C1C2=C(C(=O)CC1(C)O)C(=O)c1c(ccc(-c3ccc4c(c3O)C(=O)C3=C(C4=O)C(C(C)OC(C)=O)C(C)(O)CC3=O)c1O)C2=O (stereo not given) | 21% | 94% (active) | 72.8% (active) | 10% | 95% (active) | 79.6% (active) | 44% | 86% (active) | 76.5% (active) | 12% | 67% | 70.8% (active) | 13% | 85% (active) | 70.7% (active) | 28% | 94% (active) | 76.7% (active) |
| Cc1nn(-c2ccc(Cl)cc2)c2nc(N)nc(N)c12 | 3% | 0% | 30.2% | -3% | 11% | 30.6% | 2% | -2% | 34.4% | -5% | -6% | 62.6% | -1% | 0% | 21.2% | 0% | 9% | 45.4% |
| Nc1nc(N)c(-c2cccc(C(F)(F)F)c2)c(Cc2cccc(C(F)(F)F)c2)n1 | -2% | 98% (active) | 99.6% (active) | 14% | 98% (active) | 99.3% (active) | -1% | 98% (active) | 99.3% (active) | 24% | 91% (active) | 98.9% (active) | -4% | 95% (active) | 99.2% (active) | 0% | 99% (active) | 99.6% (active) |
| Oc1c(Cl)cc(C(c2cc(Cl)c(O)c(Cl)c2)C(Cl)(Cl)Cl)cc1Cl | 94% (active) | 98% (active) | 98.8% (active) | 95% (active) | 99% (active) | 99.1% (active) | 81% (active) | 99% (active) | 99.3% (active) | 99% (active) | 98% (active) | 98.5% (active) | 96% (active) | 99% (active) | 98.8% (active) | 92% (active) | 98% (active) | 98.6% (active) |
| N#Cc1ccc(OC(=O)Nc2c(Cl)cccc2Cl)cc1 | 46% | 41% | 80.4% (active) | 36% | 42% | 82.2% (active) | 44% | 53% | 86.2% (active) | 34% | 45% | 83.9% (active) | 31% | 70% (active) | 84.3% (active) | 47% | 50% | 83.5% (active) |
| CSc1c(S(C)=O)c2ccccc2n1C (stereo not given) | 20% | 17% | -20.6% | 22% | 27% | -13.2% | 12% | 11% | -22.2% | 25% | 17% | -6.4% | 3% | 8% | -39.5% | 27% | 20% | -26.4% |
